In paper PMC5540273 (PLoS ONE, 2017) one finds Kd data, which are given here for eight molecules.

Structures are written as SMILES.
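Note: kd values determined as follow-up on hits from a single-replicate KINOMEscan panel screen.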

In the first experiment the test system is JAK1(JH2domain-pseudokinase).
`Cc1cccc(-c2nc(Nc3ccc4[nH]ncc4c3)c3ccccc3n2)n1` [GW857175]: the Kd (usually the constant that tells how readily two partners part at equilibrium) turned out to be 650 nM.

In the case of `COc1ccc2nc(-c3cccc(C)n3)nc(Nc3ccncc3)c2c1` [GSK204919], the affinity, expressed as Kd, was 260 nM.

For `Cc1nnc(-c2ccc3occ(-c4ccc(S(C)=O)cc4)c3c2)[nH]1` (centres unmarked), the affinity, expressed as Kd, was 190 nM.

The next experiment deals with JAK2(JH1domain-catalytic).
The molecule `COc1ccc(CNC(=O)NC2CCN(c3ccnc(Nc4cc(OC)c(OC)c(OC)c4)n3)C2)cc1` (centres unmarked) [GSK1379748] registered a dissociation constant Kd of 350 nM. In other words, the sub-micromolar range.

Turning to `CSc1nn2c(=O)cc(N3CCOCC3)nc2n1Cc1cccc(C(F)(F)F)c1C` [GSK2363608], the dissociation constant Kd was more than 10000 nM.

For `Cc1cccc(-c2cc(Nc3ccncc3)c3ccccc3n2)n1` [GSK223675], the Kd was more than 10000 nM.

For `O=S(=O)(c1ccc(-c2ccnc3[nH]ccc23)cc1)N1CCCC1` [GSK846226], the Kd worked out at 360 nM.

Turning to `Cl.NC(=O)c1cccc(Nc2nccc(Nc3ccc(Oc4cccc(Cl)c4)c(Cl)c3)n2)c1` [GW659008], the dissociation constant (Kd) turned out to be 400 nM.
